Experimental data taken from the supplement of paper PMC6555819.

Columns and labels:
Experiment in all cases: PBM binding z-score (relative to random genomic background probes); higher = stronger binding; sequences stand for … in GC…GCGATTGACAGCGTAGAATGAAGG
[1] = system: PPARg:RXRa DBDmut IVT, anti-RXR (DBD mutation: RXRa K156A/R161A, NR concentration 270 nM, RXRa partner concentration 90 nM)
Method in brief: (§1)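 Each nuclear receptor dimer, without ligand, was incubated for 1 h on custom Agilent 4×180K protein-binding microarrays. Binding was detected with antibodies against each partner (one per run), and scanned fluorescence was regression-normalized. The binding z-scores are referenced to random human genomic background probes.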

[2] = system: PPARg:RXRa IVT, anti-PPARg (NR concentration 270 nM, RXRa partner concentration 90 nM)
Method in brief: as §1

[3] = system: PPARg DBDmut:RXRa IVT, anti-PPARg (DBD mutation: PPARg1 K132A/R137A, NR concentration 270 nM, RXRa partner concentration 90 nM)
Method in brief: as §1

[4] = system: PPARg DBDmut IVT, anti-PPARg (DBD mutation: PPARg1 K132A/R137A, NR concentration 270 nM)
Method in brief: as §1

[5] = system: PPARg homodimer (NR concentration 180 nM)
Method in brief: as §1

[6] = system: PXR:RXRa (NR concentration 270 nM, RXRa partner concentration 90 nM)
Method in brief: as §1

[7] = system: PXR homodimer (NR concentration 270 nM)
Method in brief: as §1

[8] = system: RARa:RXR (NR concentration 270 nM, RXRa partner concentration 90 nM)
Method in brief: as §1

[9] = system: RARa homodimer (NR concentration 270 nM)
Method in brief: as §1

[10] = system: RARb:RXRa (NR concentration 270 nM, RXRa partner concentration 90 nM)
Method in brief: as §1

[11] = system: RARb homodimer (NR concentration 270 nM)
Method in brief: as §1

[12] = system: RARg:RXRa (NR concentration 270 nM, RXRa partner concentration 90 nM)
Method in brief: as §1

[13] = system: RARg homodimer (NR concentration 270 nM)
Method in brief: as §1

[14] = system: RXRa DBDmut IVT, anti-RXR (DBD mutation: RXRa K156A/R161A, NR concentration 90 nM)
Method in brief: as §1

[15] = system: RXRa homodimer (NR concentration 180 nM)
Method in brief: as §1

[16] = system: THRa:RXRa (NR concentration 90 nM, RXRa partner concentration 90 nM)
Method in brief: as §1

[17] = system: THRa homodimer (NR concentration 90 nM)
Method in brief: as §1

[18] = system: VDR homodimer (NR concentration 270 nM)
Method in brief: as §1

Sequence	PBM binding z-score [1]	PBM binding z-score [2]	PBM binding z-score [3]	PBM binding z-score [4]	PBM binding z-score [5]	PBM binding z-score [6]	PBM binding z-score [7]	PBM binding z-score [8]	PBM binding z-score [9]	PBM binding z-score [10]	PBM binding z-score [11]	PBM binding z-score [12]	PBM binding z-score [13]	PBM binding z-score [14]	PBM binding z-score [15]	PBM binding z-score [16]	PBM binding z-score [17]	PBM binding z-score [18]
CCTACTGGGCCAAAAAGGTCATGGATGCCGATAA	3.31	4.16	0.474	-0.298	4.05	4.81	0.732	5.53	1.87	4.27	1.31	5	4.57	0.231	5.58	3.41	1.05	1.81
TAGCATAGGTCATTCAGGGGCCAGTATAGAAAGC	1.02	2.08	0.638	0.381	5.69	4.14	0.0442	5.79	1.25	4.4	3.72	7.38	5.09	1.83	5.02	3.87	-0.317	0.876
ATCTCTAGGTAAGAGTTCAGTGAATCCCGAGGAT	1.35	2.7	0.769	1.17	1.09	2.32	2.16	0.952	0.264	1.96	1.91	1.21	1.51	1.71	1.16	0.872	0.129	3.85
CGAACTAGGTCATCCAGGAAAGTGAATACATTGA	8.18	8.5	3.43	1.05	1.98	1.58	0.128	2.49	0.697	3.96	2.85	4.03	4.93	2.23	3.11	2.77	0.863	1.12
CAAACTAGGTCACGAAAGCTCAAAGTCGAATGAC	8.36	8.78	1.59	1.7	2.09	2.01	-0.0695	2.59	0.726	4.42	3.1	4.61	5.69	1.74	3.99	3.28	1.48	0.544
TCTTGTAGATCAAGCAGGATAAGAAAGCCTGAGT	1.53	0.265	0.695	0.533	0.027	-0.0334	0.538	0.108	0.37	-0.349	-0.48	-0.278	-0.0385	0.533	-0.0789	-0.341	-0.704	0.105
TGAATGAGGTTAAAGATCAGGGAGCGTGGCGTCG	2.38	3.63	0.471	-0.164	0.404	1.83	-0.192	2.89	-0.32	1.78	0.534	1.95	0.676	0.869	3.86	2.43	0.271	-0.0422
AGACAAAGTTCACTAGGTAACGTAAGATTCAGCT	2.37	4.14	1.01	0.842	1.94	3.7	2	2.91	0.576	4.83	3.8	4.72	5.53	4.31	3.69	2.09	-0.00149	3.48
ATATGTAGGATAAGGGTCATTCAGGTTGGTTCGC	4.06	5.32	1.23	0.978	3.23	4.9	2.87	4.72	2.11	3.18	3.69	3.9	3.42	2.09	4.8	3.25	1.38	4.54
TCTAGCAGGCCAGAGGGGCACTCAAGAGGTACGG	0.959	-0.0435	-0.531	-0.834	-0.877	-0.511	-0.673	-0.329	-0.905	0.329	0.611	0.104	0.165	-0.0321	0.357	-0.399	-0.898	-0.703
CCAGACAGGTGTGAAGGTAACTCAGCCTCGATTA	-0.0821	-0.409	-1.46	-0.767	0.376	-0.386	0.146	-0.273	0.322	-0.103	0.327	-0.276	-0.122	0.399	-0.117	0.116	0.347	0.0431
CCTACTGGGCAAAGGTCATTGATCAGTCAAAGCA	1.24	4.2	-0.384	-0.183	4.15	5.26	1.18	6.18	1.65	4.49	4.39	6.27	4.92	1.48	6.88	3.05	0.287	2.31
AATACAGGGTCACTAGGCCAGAGTCGGTACGAAT	4.04	5.73	1.74	1.6	2.69	3.08	0.172	4.13	1.14	4.1	3.25	5.29	4.87	2.71	5.3	3.43	1.24	2.7
CCTCACGGGTCACTCCAGGTTATAGCATCGGAGT	0.962	1.92	-0.553	-0.76	1.7	4.86	0.245	3.93	0.83	3.69	3.09	4.28	4.2	1.49	4.07	4.79	0.721	1.94
TGTCAAAGTTCAAATGTAACGTAAGTATCCACAC	0.32	4.15	1.72	2.11	2.82	5.13	4.03	3.93	2.08	5.02	3.94	5.53	5.93	4.69	5.3	2.16	-0.283	4.11
CTACCAAGGTAAACAAGGTCGTTGATTACTATTC	1.19	0.986	-0.194	0.206	0.169	2.25	1.6	1.75	0.382	0.851	1.18	0.545	0.535	1.34	1.06	3.2	1.5	2.04
CCTACTGGGCCAAATGTCATTGATTCCAATGCTC	4.77	4.36	0.17	0.471	0.28	-0.184	-0.329	0.0171	-0.233	0.654	0.556	0.265	0.594	0.342	0.124	-0.237	-0.347	-0.651
ATCTCGAGGTAAGACTCAGTTCAGTGAAGAACGC	-0.399	0.378	0.239	0.502	0.135	1.38	0.899	0.133	-0.44	0.228	0.343	0.254	0.121	0.0712	-0.00615	1.24	0.382	1.13
GCTATTGGTTGAAAGGGCAACCGAATGATTCTCG	0.217	0.624	0.114	-0.668	0.512	0.73	0.0657	1.48	0.176	1.87	1.94	1.33	1.27	0.0979	1.32	0.466	-0.293	0.0908
CCTACCGGGCCACGAAAGGTCATTGATTCAGTGA	0.938	2.28	-0.376	-1.2	2.6	5.44	2.13	5.36	0.144	4.07	4.84	4.67	4.47	0.0824	4.98	4.19	1.46	2.22
GTACCAAGGTGAAAAGGTCGTTGATGAGTAGGCG	1.77	2.85	0.246	-0.0504	2.35	2.73	0.862	3.71	0.82	3.35	3.49	4.66	2.59	0.369	3.57	2.58	0.7	1.7
CCTAACGGGTCAAGGTTATAGCACGGGTGGTACG	0.873	2.74	-0.204	-0.102	2.32	2.84	0.496	3.76	1.14	3.9	3.19	4.47	4.4	0.639	4.35	2.8	0.625	1.37
AGTCAAAGTTCACTAGCTAACGTAAGATTCAGCT	-0.129	1.99	0.927	0.426	1.85	3.57	1.99	2.79	0.935	4.56	3.22	4.66	5.41	4.14	3.53	1.4	-0.145	3.78
ACAGAAAGGTGAGTGAAGGTAACTCAGCTGGACG	1.69	1.91	0.587	-0.401	0.248	0.345	-0.335	0.81	0.239	2.47	1.15	1.58	1.59	-0.371	1.28	2.58	-0.361	-0.509
CGTCCAAGGTCAATACTAGGTCAGTGAAAGCATT	3.77	5	0.518	0.663	3.8	4.37	1.76	5.42	0.743	5.22	5.1	6.92	6.34	3.51	4.84	4.42	3	2.44
TTACCAAGGTGAGGGTCGTTGATCCCTCTGTAGA	1.3	2.21	-0.596	-0.428	0.109	0.865	-0.63	1.36	-0.812	1.45	0.945	0.785	0.443	-0.138	1.37	1.8	0.423	0.171
CCGACTGGGGCAAATGTTACCATACTCAGTACGA	4.63	3.74	0.00418	0.212	0.439	-0.402	-0.187	-0.273	-0.109	0.683	0.264	0.382	0.67	0.518	0.184	-0.0523	-0.199	-0.144
ACCGAAAGGTCGAAGGTGAGTATACCCACCCGAA	0.582	2.06	0.374	0.174	0.885	3.14	0.0236	4.6	0.157	3.84	2.51	4.53	4.2	1.35	5.27	2.11	-0.114	0.383
CCTAGTTGGTCAAGGGCACACACGCTATAGGTAC	1.1	1.69	-0.275	0.0269	1.15	0.512	0.494	0.731	1.05	1.98	1.78	1.41	1.99	0.232	0.726	1.09	0.605	1.09
